# PubChem BioAssay (NCI)
# This is part of a sample that, as a whole, favours compounds with a hit. Of some 83,000 tested, about 20% had one in any assay.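 Single-concentration screen, 48 h exposure, 96-well plates. Endpoint: percent growth. Below 10 = active.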 Unmarked numbers belong to inactive results. Active and inactive are the calls of the source.
# System: HOP-92 NSCLC
# Experiment: NCI-60 one-dose screen, 48 h (100 = growth as untreated, 0 = no growth, -100 = all killed)
# Details: 10 µM unless noted
row,SMILES,growth
1,CC/C(=C(\c1ccc(Cl)cc1)c1ccc(OCCN2CCCCC2)cc1)c1ccc(O)cc1,49.9%
2,CCOC(=O)c1[nH]cc2c1CCc1sc(Nc3ccccn3)nc1-2,56.3%
3,COc1cc(-c2ccc(-c3ccc(C(=N)N)cc3)s2)cc(OC)c1OC,43.4%
4,CN(C)c1ccc([C@@H](C(=O)Nc2cccc([N+](=O)[O-])c2)N(C(=O)c2cc3ccccc3[nH]2)c2cccc([N+](=O)[O-])c2)cc1,70.9%
5,Cc1cccc(NC(=O)N/C(N)=N/c2nc3ccccc3s2)c1,62.7%
6,CN(C)c1ccc(/C=N\NC(=O)c2ccc3nc(-c4ccc(Cl)cc4)[nH]c3c2)cc1,84.6%
7,C=C1SC(=Nc2ccccc2Cl)N(C(=O)c2sc3ccccc3c2Cl)C1(C)C,53.6%
8,CC[C@@H](C(=O)[C@@H](C)[C@@H](O)[C@H](C)[C@@H]1O[C@@H]([C@@H](CC)C(=O)ONC(=O)c2ccccc2O)CC[C@@H]1C)C1O[C@]2(C=CC(=O)[C@]3(CC[C@@](C)([C@H]4CC[C@](O)(CC)[C@H](C)O4)O3)O2)[C@H](C)C[C@@H]1C (stereo not given in full),37.3%
9,Cc1ccc(NC(=O)c2cc3ccccc3cc2O)c(C)c1,36.4%
10,CCN(CC)CCOc1ccc2c(-c3ccccc3)c(-c3ccc(OC)cc3)c(=O)oc2c1,63.9%
11,CCOC(=O)C1=C(CC(O)c2ccc(OC)cc2OC)NC(=O)NC1c1ccccc1 (stereo not given),82.5%
12,COc1nc(/C=C\Nc2ccc3c(c2)OCCOCCOCCOCCO3)nc(OC)n1,95.7%
13,Cc1c(O)cc(-c2cnc(N/N=C/c3ccccc3)s2)c(O)c1C,92.6%
14,CCCCO[C@@H]1C=C2[C@H]3CC(C)(C)C(=O)C[C@]3(C(=O)O[C@@H]3O[C@H](CO[C@@H]4O[C@H](CO)[C@@H](OC5OC(C)C(O)C(O)C5O)[C@H](O)[C@H]4O)[C@@H](O)[C@H](O)[C@H]3O)CC[C@@]2(C)[C@]2(C)CC[C@H]3C(C)(C)C(=O)CC[C@]3(C)[C@@H]12 (stereo not given in full),2.25% (active)
15,O=CN1N=C(c2cccc(Nc3ccnc4cc(Cl)ccc34)c2)CC1c1ccc(Cl)cc1 (stereo not given),21.9%
16,CCCCCCCCn1ccc2cc(NC(=O)CN3CCN(c4cc(C)nc(Cl)n4)CC3)ccc21,81.1%
17,O=C1Nc2ccccc2/C1=N/N1C(=O)CN(CCCl)C1=O,110%
18,CCOc1ccc(/C=C/C(=O)c2cccc(OCCCOc3cccc(C(=O)/C=C/c4ccc(OCC)cc4)c3)c2)cc1,91.6%
19,C=C1C(=O)O[C@H]2[C@H]1CC/C(COC(=O)NCc1ccc(Cn3c(=O)sn(-c4ccc(I)cc4)c3=O)cc1)=C\CC[C@@]1(C)O[C@@H]21,54.9%
20,O=C1/C(=C/c2c[nH]c(=O)[nH]c2=O)SC(=S)N1Cc1ccccc1,98.5%

row,SMILES,growth
1,Nc1nc(N(Cc2ccccc2)c2ccccc2)c2cn[nH]c2n1,62.1%
2,CC(C)NS(=O)(=O)/N=C1\NC(=O)NC1=C(Cl)Cl,122%
3,COc1cc2c(cc1OCCCN1CCN(C(=S)SCCC(C#N)(c3ccccc3)c3ccccc3)CC1)N=C[C@@H]1CCCN1C2=O,-71% (active)
4,O=c1cc(CP(=O)(O)O)c2cc(O)c(-c3ccccc3)cc2o1,95.7%
5,O=S(=O)(Nc1ccc2ccccc2c1)c1ccc(-c2cnc(C3CC3)o2)cc1,54.2%
6,N=C(N)c1ccc(OCCSCCOc2ccc(C(=N)N)cc2)cc1,79.2%
7,Fc1ccc(/C=C/[C@@H]2C[C@@H](F)CCO2)cc1,73.6%
8,COC(=O)[C@@]12CC=C(C)[C@]3(C[C@H](c4ccoc4)OC3=O)[C@H]1C=C[C@@H](O)[C@@]2(O)C(=O)OC,102%
9,O=c1oc2c(cc1-c1ccccc1)c(=O)[nH]c1ccccc12,103%
10,COc1ccc(C/C(C)=C(\c2ccc(O)cc2)c2ccc(OCCN3CCCCC3)cc2)cc1,72.3%
11,CNC(=O)c1cc(Oc2ccc3c(c2)sc2nc(-c4ccc(NC(=O)[C@@H](NC(=O)OC)C(C)C)cc4)cn23)ccn1,61.7%
12,Nc1[nH]nc2nc(-c3ccccc3)n3c4ccccc4nc3c12,122%
13,N#Cc1ccccc1-c1ccc(CN2C(=O)S/C(=C\c3ccc(Br)cc3)C2=O)cc1,94.6%
14,C=C1CC[C@@H]2C(C)(C)[C@H](O)CC[C@@]2(C)[C@@H]1COc1ccc2ccc(=O)oc2c1,72.4%
15,COc1cc2ncnc(Nc3ccc(S(=O)(=O)Nc4nccs4)cc3)c2cc1OCCCN1CCCC1,119%
16,Cc1cc(O)c(=O)cc2c1C[C@H]1CC(C)(C)/C=C/C[C@]3(C)Oc4cc(=O)c(O)cc(C)c4C[C@H]3C[C@H](O)[C@@]1(C)O2,2.97% (active)
17,COc1ccc2[nH]cc(-c3nonc3-c3c[nH]c4ccc(Br)cc34)c2c1,54%
18,COc1cc2c(c(OC)c1OC)C(=O)CC(c1cccc(C(=O)Nc3ccccc3Br)c1)O2 (stereo not given),68.4%
19,NS(=O)(=O)c1ccc(C(=O)N=Nc2c(O)[nH]c3ccc(Cl)cc23)cc1,103%
20,CCCN(CCSSCCNc1nc(N(C)O)nc(N(C)O)n1)c1nc(N(C)O)nc(N(C)O)n1,58.3%
